SRC3 TRFRET art – TR-FRET detection interference compounds, artefact control for PPARgamma SRC-3 recruitment agonists, biochemical, TR-FRET ratio; TR-FRET artefact counter-screen, PPARgamma/SRC-3 format; stronger effect = higher value; TR-FRET ratio at 8 µM; actives 0.39% (n = 99,000); AID 1048, 2008
PPARg SRC3 recr – PPARgamma agonists recruiting SRC-3 coactivator, primary screen, biochemical; Peroxisome proliferator-activated receptor gamma (Homo sapiens), P37231; biochemical PPARgamma/SRC-3 coactivator recruitment assay; activation, % at 8 µM; actives 0.26% (n = 200,000); in the data active = activation above about 23%;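 also: 0% = DMSO and 100% = reference agonist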
SRC1 TRFRET art – TR-FRET detection interference compounds, primary screen, artefact control for PPARgamma SRC-1 recruitment agonists, biochemical, TR-FRET emission ratio; TR-FRET detection artefact counter-screen; stronger effect = higher value; TR-FRET ratio at 8 µM; actives 0.34% (n = 99,000); AID 1051, 2008; in the data active = TR-FRET ratio above about 2300
PPARg SRC1 recr – PPARgamma agonists recruiting SRC-1 coactivator, primary screen, biochemical; Peroxisome proliferator-activated receptor gamma (Homo sapiens), P37231; PPARgamma-SRC-1 coactivator recruitment biochemical assay; activation, % at 8 µM; actives 0.41% (n = 200,000); AID 631, 2007; in the data active = activation above about 19%;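 also: 0% = DMSO and 100% = reference agonist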
PPARg SRC-2 ag – agonists of PPARg-SRC-2 recruitment, primary screen, biochemical, HTS | Peroxisome proliferator-activated receptor gamma (Homo sapiens), P37231 | PPARgamma LBD-SRC-2 recruitment | AID 1032, 2008 | actives 0.34% (n = 200,000) | activation, % at 8 µM; in the data active = activation above about 22%;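 also: 0% = vehicle and 100% = reference agonist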
SRC2 TRFRET art – TR-FRET signal artefacts, primary screen, artefact control for PPARgamma SRC-2 agonist project, biochemical; TR-FRET ratio at 8 µM; actives 0.4% (n = 200,000); TR-FRET artefact counter-screen; stronger effect = higher value
PPARg SRC2 conf – agonists of PPARgamma SRC-2 coactivator recruitment, confirmation, biochemical, HTS. shares compounds with PPARg SRC3 recr. biochemical SRC-2 recruitment by PPARgamma. activation, % at 8 µM. actives 52% (n = 790); in the data active = activation above about 22%;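 also: 0% = vehicle alone and 100% = reference agonist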
PPARg SRC1 ag – PPARgamma agonists recruiting SRC-1 coactivator, confirmation, biochemical | PPARgamma–SRC-1 coactivator recruitment biochemical assay | shares compounds with PPARg SRC3 recr | actives 43% (n = 790) | activation, % at 8 µM | AID 1300, 2008; in the data active = activation above about 20%;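 also: 0% = vehicle wells and 100% = reference agonist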
PPARg SRC3 ag – PPARgamma-driven SRC-3 coactivator recruitment agonists, confirmation, biochemical; biochemical PPARgamma-SRC-3 coactivator recruitment, agonist mode; AID 1301, 2008; actives 29% (n = 790); shares compounds with PPARg SRC3 recr; activation, % at 8 µM; in the data active = activation above about 24%;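 also: 0% = vehicle wells and 100% = reference agonist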
* marks the source's active call; other numbers are inactive results; · = not tested or not shown. Compounds with a hit are over-represented: about 0.84% of the library has one in this group of screens. Rule as the data show it, unless noted: active = TR-FRET ratio above about 2000; inactive = the rest.

SMILES | SRC3 TRFRET art | PPARg SRC3 recr | SRC1 TRFRET art | PPARg SRC1 recr | PPARg SRC-2 ag | SRC2 TRFRET art | PPARg SRC2 conf | PPARg SRC1 ag | PPARg SRC3 ag
CCOc1ccc2c(c1)nc(SCC(=O)c1ccc(Br)s1)n2C | · | 28* | · | 20* | 29* | 1968 | 35* | 26* | 25*
Oc1c(Cl)cc(Cl)cc1CNc1ccc(Br)cn1 | · | -4 | · | 2 | 0 | 1523 | · | · | ·
CCC(C)N(C(=O)CSc1ccc(NC(C)=O)cc1)C1CCS(=O)(=O)C1 (stereo unspecified) | 1551 | -1 | 1795 | 7 | -1 | 1634 | · | · | ·
COC(=O)c1ccc2c(c1)NC(=O)C(N1CCCC1)S2 (stereo unspecified) | · | 1 | · | 0 | 4 | 1526 | · | · | ·
O=C(Nc1ccccc1F)c1ccc(-n2cncn2)nc1 | · | 10 | · | 1 | 23* | 1617 | 6 | 5 | 3
C=CCOc1cccc(C2C(C(=O)c3ccco3)=C(O)C(=O)N2CCN(CC)CC)c1 (stereo unspecified) | · | 0 | · | 8 | 7 | 1590 | · | · | ·
Cc1nc2ccccc2nc1OCC(=O)NCC(F)(F)F | 1862 | 1 | 2331* | 4 | 5 | 1705 | · | · | ·
COc1ccccc1Cn1c(=O)c2ccccc2n2c(Sc3ncnc4sccc34)nnc12 | · | 29* | · | 26* | 8 | 3587* | 9 | 9 | 6
Cc1cc2nc(-c3ccc4c(c3)CCC4)ccn2n1 | 1492 | 1 | 1893 | 2 | 0 | 1613 | · | · | ·
Cc1ccnc(NC(=O)CCCOc2cc(=O)n(C)c3ccccc23)c1 | · | -4 | · | -7 | -1 | 1577 | · | · | ·
CCOC(=O)c1sc(NC(=O)CSc2nnnn2-c2ccc(C)c(C)c2)nc1C | · | -6 | · | -2 | 156* | 4861* | · | · | ·
O=C1c2ccccc2-c2onc3ccc(NCc4ccco4)c1c23 | 2084* | 21 | 2253 | 32* | 35* | 1951 | 23* | 14 | 13
COc1ccc(/C=C/C(=O)C23CC4CC(CC(C4)C2)C3)cc1CN1CCOCC1 | 1578 | 4 | 1813 | -1 | -1 | 1514 | · | · | ·
Cc1cc(C)nc(NS(=O)(=O)c2ccc(NC(=O)CSc3nc(-c4ccccc4)c(C#N)c(=O)[nH]3)cc2)n1 | 2218* | 11 | 2109 | 21* | 24* | 2049* | 14 | 11 | 11
O=S(=O)(c1ccc(Cl)cc1)N1CCCC1c1nc(-c2ccc(Cl)cc2)no1 (stereo unspecified) | · | 11 | · | 5 | 3 | 1734 | · | · | ·
CC1(C)Cc2ccccc2-c2nc3n(c(=O)c21)CCS3 | 1484 | 7 | 1872 | 4 | 5 | 1747 | · | · | ·
CC(=O)Nc1ccccc1C(=O)C(=O)NCCc1ccccc1 | 1274 | 0 | 1442 | -3 | -1 | 1555 | · | · | ·
Cn1/c(=N/NC(=O)c2ccccc2Br)sc2ccccc21 | 1701 | 2 | 1970 | 6 | -2 | 1569 | · | · | ·
COC(=O)Cc1c(C)c2ccc(OC(=O)c3ccccc3)cc2oc1=O | · | 1 | · | 4 | 10 | 1583 | · | · | ·
CC(C)(CO)C(O)C(=O)NCCC#N (stereo unspecified) | 1532 | -4 | 1885 | -2 | -6 | 1413 | · | · | ·
CC(=O)N1CCN(c2ccc(Nc3ncnc4c3oc3ccccc34)cc2)CC1 | · | 13 | · | 15 | 23* | 1766 | 2 | 3 | 2
Cn1c(=O)cc(SCC(=O)NCC2CCCO2)c2ccccc21 (stereo unspecified) | · | 78* | · | 45* | 49* | 2686* | 35* | 23* | 22
CCOc1ccc(S(=O)(=O)NN=C2CCN(C(C)=O)CC2)cc1 | 1571 | 3 | 1926 | 8 | 10 | 1557 | · | · | ·
CCN1CCN(C(=O)CSc2cc(=O)n(C)c3ccccc23)CC1 | 2490* | 21 | 2968* | 33* | 9 | 2412* | 29* | 19 | 20
Cc1cc2cc(CNC(=O)c3ccc(S(=O)(=O)N4CCCC4)cc3)ccc2n1C | · | 88* | · | 60* | 83* | 5041* | 100* | 84* | 59*
SMILES | SRC3 TRFRET art | PPARg SRC3 recr | SRC1 TRFRET art | PPARg SRC1 recr | PPARg SRC-2 ag | SRC2 TRFRET art | PPARg SRC2 conf | PPARg SRC1 ag | PPARg SRC3 ag
CCN(CC)CCCNC(=O)CSc1c2c(nc3cc(Cl)ccc13)CCCC2 | 2400* | 22 | 2550* | 33* | 34* | 2152* | 26* | 19 | 17
CCN(C(=O)COC(=O)c1cc(-c2cccc3ccccc23)nc2ccccc12)C1CCS(=O)(=O)C1 (stereo unspecified) | 2078* | 10 | 2115 | 11 | 22* | 1710 | 10 | 8 | 5
CCOC(=O)N1CCN(C(=O)c2cc3c(s2)-c2ccccc2OC3)CC1 | · | 38* | · | 20* | 13 | 1847 | 8 | 9 | 4
O=C(Nc1nnc(-c2cccs2)s1)c1cccc(F)c1 | 1410 | 6 | 1691 | 0 | 3 | 1531 | · | · | ·
NC1=Nc2cccc3cccc1c23 | 1406 | 11 | 2026 | -2 | 6 | 1771 | · | · | ·
CCOC(=O)c1c(NC(=O)COc2ncnc3ccccc23)sc(C(C)=O)c1C | 1991 | 11 | 2218 | 13 | 25* | 1682 | 16 | 14 | 10
Cc1ccc2nc(NC(=S)NC(=O)c3ccco3)sc2c1 | 2144* | 19 | 2516* | 22* | 29* | 2308* | 56* | 44* | 37*
Cc1nc(N2CCCCC2C)c2c(C)c(C(=O)Nc3cccc(C(F)(F)F)c3)sc2n1 (stereo unspecified) | 1608 | 4 | 2035 | 13 | 8 | 1633 | · | · | ·
Cc1ccc(SCc2cc(=O)n(C)[nH]2)cc1 | 1727 | 1 | 1940 | 5 | 5 | 1414 | · | · | ·
S=c1[nH]c(-c2ccc(Cl)cc2)cs1 | 2141* | 17 | 2339* | 27* | 30* | 1997* | 27* | 19 | 17
CCC(=O)Nc1nnc(SCC(=O)NCCc2ccc(OC)c(OC)c2)s1 | 1505 | -2 | 1661 | 1 | 0 | 1387 | · | · | ·
N#Cc1cccc(NC(=O)COC(=O)c2ccccc2Sc2ccccc2C#N)c1 | 2131* | 2 | 1775 | -3 | 3 | 1920 | · | · | ·
CC(C)c1[nH]nc2c1C(Cc1ccccc1)C(C#N)=C(N)O2 (stereo unspecified) | · | -7 | · | 19* | 8 | 1603 | 7 | 4 | 4
